Broadly, the remaining activity is the signal under treatment as a percentage of the control signal.

Unmarked numbers belong to inactive results. No stated cut-off is given here; in the data, active means remaining activity below about 50%; inactive means the rest.

This is an account of results in PubChem BioAssay AID602143 (Vanderbilt Specialized Chemistry Center, 2011).

Phospholipase D2 (Homo sapiens), sequence (O14939 whole entry, looked up): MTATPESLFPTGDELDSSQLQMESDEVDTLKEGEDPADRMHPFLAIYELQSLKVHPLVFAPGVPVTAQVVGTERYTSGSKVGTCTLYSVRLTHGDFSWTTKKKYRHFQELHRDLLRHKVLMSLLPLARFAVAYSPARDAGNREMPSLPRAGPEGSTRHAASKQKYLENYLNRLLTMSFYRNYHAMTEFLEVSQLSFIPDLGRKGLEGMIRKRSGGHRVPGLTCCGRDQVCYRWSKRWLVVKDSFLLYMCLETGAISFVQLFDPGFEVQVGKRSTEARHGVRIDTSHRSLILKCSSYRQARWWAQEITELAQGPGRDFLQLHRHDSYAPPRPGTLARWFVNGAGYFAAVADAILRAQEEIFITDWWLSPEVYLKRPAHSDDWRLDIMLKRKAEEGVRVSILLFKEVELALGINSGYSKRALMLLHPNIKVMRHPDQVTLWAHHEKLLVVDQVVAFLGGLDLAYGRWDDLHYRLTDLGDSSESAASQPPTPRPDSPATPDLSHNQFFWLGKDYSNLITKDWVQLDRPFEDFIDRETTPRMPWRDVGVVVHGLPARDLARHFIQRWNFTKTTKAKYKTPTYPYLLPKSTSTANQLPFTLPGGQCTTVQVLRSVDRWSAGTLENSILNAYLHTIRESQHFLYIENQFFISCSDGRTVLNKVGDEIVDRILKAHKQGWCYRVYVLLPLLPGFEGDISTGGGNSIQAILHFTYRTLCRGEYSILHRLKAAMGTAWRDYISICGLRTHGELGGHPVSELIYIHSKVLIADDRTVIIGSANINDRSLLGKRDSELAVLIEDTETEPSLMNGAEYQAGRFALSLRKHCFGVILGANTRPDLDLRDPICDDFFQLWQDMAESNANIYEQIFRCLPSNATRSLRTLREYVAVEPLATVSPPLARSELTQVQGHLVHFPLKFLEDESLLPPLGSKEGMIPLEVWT
Phospholipase D2 (Homo sapiens), sequence (O14939 whole entry, looked up): as above

The assay addresses Phospholipase D2 (Homo sapiens) (UniProt O14939). The assay is described as follows: cellular phospholipase D2 activity inhibition – cell-based, HEK293, single concentration (AID 602143).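 Further: tested at 200 nM.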 Conditions: HEK293 cellular PLD2 activity, percent of control; hits give low values.
Take `O=C1c2ccccc2C(=O)N1CCCNc1cccc(F)c1`: the remaining activity is 119%. The value for `O=C(c1ccc(Cl)cc1)N(CCN1CCC(n2c(=O)[nH]c3ccccc32)CC1)C(=O)c1ccc(Cl)cc1` was 94.2%. `C[C@@H](CN1CCC2(CCc3ccccc32)CC1)NC(=O)c1cnc2ccccc2c1`: the remaining activity is 108%.
